Assay in all cases: NCI-60 one-dose screen, 48 h (100 = growth as untreated, 0 = no growth, -100 = all killed)
For one test, the system named is SR leukemia. The settings on record: 10 µM unless noted.
For the next test, the system named is RPMI-8226 leukemia. To be noted: 10 µM.
In another test the test system is OVCAR-8 ovarian. To be noted: 10 µM unless noted.
Another test deals with OVCAR-4 ovarian. To be noted: 10 µM unless noted.
For a further test, the system named is IGROV1 ovarian. To be noted: 10 µM unless noted.
The next test deals with OVCAR-3 ovarian. To be noted: 10 µM unless noted.
For the next test, the system named is HS 578T breast. To be noted: 10 µM unless noted.
The test system of a further test is BT-549 breast. To be noted: 10 µM unless noted.
A further test relates to MDA-MB-435 melanoma. The settings on record: 10 µM unless noted.
For a further test, the system named is SW-620 colon. The settings on record: 10 µM unless noted.
A further test has as its system MCF7 breast. To be noted: 10 µM unless noted.
The subject of the next test is HCT-116 colon. The settings on record: 10 µM unless noted.
Another test relates to HCC-2998 colon. To be noted: 10 µM unless noted.
For another test, the system named is KM12 colon. To be noted: 10 µM unless noted.
A further test has as its system OVCAR-5 ovarian. The settings on record: 10 µM unless noted.
A further test has as its system NCI/ADR-RES ovarian. The settings on record: 10 µM unless noted.
Another test relates to SK-OV-3 ovarian. To be noted: 10 µM.
For the next test, the system named is T-47D breast. The settings on record: 10 µM.

The values below come from PubChem BioAssay (NCI).

This is part of a sample that, as a whole, favours compounds with a hit. Of some 83,000 tested, about 20% had one in any assay.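 The test compound was applied at a single concentration to cells in 96-well plates for 48 hours, and percent growth was recorded.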 A number with no mark means an inactive call. The source made the active and inactive calls. How the source made its calls: active means growth percent below 10; inactive means the rest.

Take `CCC(C)Oc1cc(/C=N/NC(=O)c2cnn3c2NC(c2ccccc2)C3)ccc1OC` (stereo not given): the growth in the test with SR leukemia was 25.8%; in the test with RPMI-8226 leukemia, 45.7%; with OVCAR-8 ovarian, 47.2%; with OVCAR-4 ovarian, 48.3%; with IGROV1 ovarian, 48.1%; with OVCAR-3 ovarian, 2.52% (active). The growth is -15.1% (active) with HS 578T breast; 40.7% with BT-549 breast; 0.38% (active) with MDA-MB-435 melanoma; 27.3% in the test on SW-620 colon; 18.5% in the test with MCF7 breast; 22% in the test on HCT-116 colon. For the same compound, the results for the growth in the test with HCC-2998 colon and in the test with KM12 colon were 72.3% and 20.2%, respectively.
Turning to `COc1ccc(/C=C(\C#N)c2cc3ccccc3n2C)cc1`, the growth in the test with SR leukemia is 18.7%; with OVCAR-8 ovarian, 34.2%; with OVCAR-5 ovarian it was 39.7%; with OVCAR-4 ovarian, 37.1%; in the test on IGROV1 ovarian it was 34.7%; in the test on OVCAR-3 ovarian, -34.3% (active). Moreover, the growth was 2.89% (active) in the test on HS 578T breast; 8.82% (active) in the test with NCI/ADR-RES ovarian; 51.2% in the test on BT-549 breast; -49.1% (active) in the test on MDA-MB-435 melanoma; 20% in the test with SW-620 colon; 15.4% in the test on MCF7 breast. The growth was 18.2% in the test on HCT-116 colon, 24.8% in the test on HCC-2998 colon and 16.8% in the test with KM12 colon.
For the compound `O=C(COc1ccc(/C=C2\CSc3ccccc3C2=O)cc1)c1ccc(Cl)cc1`, the growth was 93.1% in the test on SR leukemia; 95.8% with RPMI-8226 leukemia; 110% in the test on OVCAR-8 ovarian; 107% in the test with OVCAR-4 ovarian; 107% in the test on SK-OV-3 ovarian; 96% in the test on OVCAR-3 ovarian. The growth in the test on HS 578T breast was 109%; in the test on T-47D breast, 94.8%; in the test on BT-549 breast, 110%; with MDA-MB-435 melanoma, 95.6%; in the test on SW-620 colon it was 115%; in the test with MCF7 breast it was 114%. Besides, the growth with KM12 colon was 106%.
Take `Cc1ccc(-c2nnc(COc3ccc(-c4nnc(N)s4)cc3)o2)cc1`: the growth in the test on SR leukemia was 5.12% (active); with OVCAR-8 ovarian it was 100%; in the test on OVCAR-5 ovarian, 113%; in the test with OVCAR-4 ovarian, 58%; in the test on SK-OV-3 ovarian, 80.7%; in the test with IGROV1 ovarian, 108%. Also, the growth with OVCAR-3 ovarian was 98.1%; in the test on HS 578T breast, 85%; with NCI/ADR-RES ovarian it was 95%; in the test with T-47D breast, 101%; in the test on BT-549 breast, 92.9%; in the test with MDA-MB-435 melanoma it was 72.4%. Also, the growth in the test with SW-620 colon was 94.8%; in the test on MCF7 breast it was 68.3%; in the test with HCT-116 colon it was 63.4%; in the test on HCC-2998 colon it was 107%; in the test on KM12 colon, 92.6%.
`O=c1oc2ccccc2cc1-c1csc(N/N=C/c2cc3ccccc3nc2Cl)n1`: the growth was 129% in the test on SR leukemia; 108% in the test on RPMI-8226 leukemia; 103% in the test with OVCAR-8 ovarian; 93.3% in the test on IGROV1 ovarian; 108% in the test on OVCAR-3 ovarian; 107% in the test on HS 578T breast. Besides, the growth in the test with NCI/ADR-RES ovarian was 99.7%; with T-47D breast, 90.8%; with BT-549 breast, 105%; in the test with MDA-MB-435 melanoma, 95.7%; with SW-620 colon it was 106%; in the test on HCT-116 colon it was 105%. In addition, the growth with HCC-2998 colon was 102%; in the test with KM12 colon, 100%.
As to `FC(F)(F)c1ccc2c(c1)n1cnnc1c1nncn21`, the growth in the test on SR leukemia is 84.1%; in the test on RPMI-8226 leukemia, 95.2%; in the test with OVCAR-5 ovarian, 110%; in the test on OVCAR-4 ovarian it was 111%; in the test on SK-OV-3 ovarian it was 109%; in the test with IGROV1 ovarian it was 119%. Also, the growth is 117% in the test on OVCAR-3 ovarian; 113% in the test on NCI/ADR-RES ovarian; 102% in the test on T-47D breast; 103% in the test with BT-549 breast; 112% in the test with MDA-MB-435 melanoma; 108% with SW-620 colon. The growth was 98.2% with MCF7 breast, 105% in the test with HCT-116 colon, 108% with HCC-2998 colon and 110% in the test on KM12 colon.
Consider `COc1cc(-c2nc(SC(C)C)nc(Nc3ccccc3C)c2C#N)cc(OC)c1OC`, for which the growth with SR leukemia was 110%; in the test with OVCAR-8 ovarian, 103%; with OVCAR-5 ovarian it was 99.1%; with OVCAR-4 ovarian, 110%; in the test with IGROV1 ovarian, 104%; in the test with OVCAR-3 ovarian, 121%. In addition, the growth in the test on HS 578T breast was 104%; with NCI/ADR-RES ovarian, 109%; in the test with BT-549 breast it was 109%; in the test with MDA-MB-435 melanoma, 106%; with SW-620 colon, 104%; in the test on MCF7 breast, 101%. The values for the growth in the test with HCT-116 colon, in the test with HCC-2998 colon and in the test with KM12 colon were 114%, 106% and 104%, respectively.
Take `COc1cc(Cn2cc(F)c(=O)[nH]c2=O)cc(OC)c1`: the growth with SR leukemia is 103% [50 µM]; in the test with OVCAR-8 ovarian it was 101% [50 µM]; in the test on OVCAR-5 ovarian it was 101% [50 µM]; in the test on OVCAR-4 ovarian, 108% [50 µM]; in the test with IGROV1 ovarian it was 106% [50 µM]; with OVCAR-3 ovarian, 126% [50 µM]. The growth is 96.7% [50 µM] with HS 578T breast; 112% [50 µM] in the test on NCI/ADR-RES ovarian; 95.4% [50 µM] in the test on BT-549 breast; 109% [50 µM] with MDA-MB-435 melanoma; 102% [50 µM] in the test on SW-620 colon; 104% [50 µM] in the test with MCF7 breast. Moreover, the results for the growth with HCT-116 colon and with HCC-2998 colon were 111% [50 µM] and 114% [50 µM], respectively.
Regarding `CCOC(=O)c1sc(NC(=O)CN2CCC(Cc3ccccc3)CC2)nc1C`, the growth was 83.7% with SR leukemia; 110% with OVCAR-8 ovarian; 103% in the test on OVCAR-5 ovarian; 98.6% with OVCAR-4 ovarian; 102% with SK-OV-3 ovarian; 87.6% in the test with IGROV1 ovarian. In addition, the growth is 108% in the test with OVCAR-3 ovarian; 83.4% in the test with HS 578T breast; 94.1% in the test with NCI/ADR-RES ovarian; 101% in the test on T-47D breast; 104% with BT-549 breast; 105% with MDA-MB-435 melanoma. The growth was 95.8% in the test on SW-620 colon; 94.4% with MCF7 breast; 81.5% in the test on HCT-116 colon; 102% with HCC-2998 colon; 106% with KM12 colon.
Take `c1ccc2cc(-c3n(Cc4ccc5ccccc5n4)c4ccccc4[n+]3Cc3ccc4ccccc4n3)ccc2c1`: the growth with SR leukemia was -24.5% (active); with OVCAR-8 ovarian, -0.932% (active); in the test on OVCAR-5 ovarian, 8.83% (active); with OVCAR-4 ovarian, 4.26% (active); with IGROV1 ovarian it was -51% (active); in the test on OVCAR-3 ovarian, -18.9% (active). Besides, the growth is -9.29% (active) in the test on HS 578T breast; 58.6% with NCI/ADR-RES ovarian; -5.25% (active) in the test on BT-549 breast; -35.6% (active) with MDA-MB-435 melanoma; -9.76% (active) in the test on SW-620 colon; -10.4% (active) in the test with MCF7 breast. The growth in the test on HCT-116 colon is 2.75% (active); with HCC-2998 colon, -52.7% (active); in the test on KM12 colon, -80.8% (active).
